Our source for the inhibition values is ChEMBL document CHEMBL1961873, “Compounds: GSK PKIS; Assays: Nanosyn kinase panel” (2012).

The test relates to Platelet-derived growth factor receptor alpha (Homo sapiens), P16234 [D842V]. The note with it: at 1 µM.
Chain of Platelet-derived growth factor receptor alpha (Homo sapiens), P16234 [D842V] (P16234 whole entry D842V): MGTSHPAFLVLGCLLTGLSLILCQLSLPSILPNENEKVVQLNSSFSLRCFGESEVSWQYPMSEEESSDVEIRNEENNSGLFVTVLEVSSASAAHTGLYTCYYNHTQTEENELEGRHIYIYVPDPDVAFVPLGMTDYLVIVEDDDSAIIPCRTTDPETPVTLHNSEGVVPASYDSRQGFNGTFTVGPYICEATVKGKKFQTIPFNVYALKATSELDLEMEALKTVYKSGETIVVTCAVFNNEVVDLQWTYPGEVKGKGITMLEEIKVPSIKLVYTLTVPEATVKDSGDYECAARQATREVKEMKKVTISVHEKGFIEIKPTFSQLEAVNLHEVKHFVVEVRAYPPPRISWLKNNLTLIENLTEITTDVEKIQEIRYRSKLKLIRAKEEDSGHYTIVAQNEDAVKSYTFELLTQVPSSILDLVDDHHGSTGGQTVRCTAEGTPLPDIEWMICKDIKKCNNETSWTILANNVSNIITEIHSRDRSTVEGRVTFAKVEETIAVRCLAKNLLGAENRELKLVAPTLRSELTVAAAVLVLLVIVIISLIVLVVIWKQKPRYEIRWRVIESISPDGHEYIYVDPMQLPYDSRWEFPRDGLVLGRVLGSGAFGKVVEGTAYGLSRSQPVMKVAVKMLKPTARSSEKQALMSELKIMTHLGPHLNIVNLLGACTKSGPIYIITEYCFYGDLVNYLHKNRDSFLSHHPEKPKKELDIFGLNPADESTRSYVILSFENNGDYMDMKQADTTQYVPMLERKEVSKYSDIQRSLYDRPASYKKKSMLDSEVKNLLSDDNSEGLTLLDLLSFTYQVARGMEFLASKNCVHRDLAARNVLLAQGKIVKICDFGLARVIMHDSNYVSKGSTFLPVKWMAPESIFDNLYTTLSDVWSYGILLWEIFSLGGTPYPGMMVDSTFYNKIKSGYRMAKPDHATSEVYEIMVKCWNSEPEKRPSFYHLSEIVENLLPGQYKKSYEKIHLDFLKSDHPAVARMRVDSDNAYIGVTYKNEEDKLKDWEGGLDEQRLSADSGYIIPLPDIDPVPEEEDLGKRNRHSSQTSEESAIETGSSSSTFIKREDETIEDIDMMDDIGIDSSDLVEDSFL
`O=C1NC(=O)C(c2cccc(Cl)c2)=C1Nc1ccc(Cl)c(C(=O)O)c1`: the inhibition (as a rule, the share of the control response that was lost under treatment) was 1.68%.
Regarding `CCc1cccc(CC)c1/C=C/c1cncc(C(=O)NC)c1`, the inhibition turned out to be 1.22%.
For the compound `C/C(Nc1ccc(S(N)(=O)=O)cc1)=C1/C(=O)Nc2ccccc21`, the inhibition was 33.6%.
The value for `Cc1ccc(C(=O)NC2CCC2)cc1-c1ccc(C(=O)NCC2CC2)cc1` was 0.66%; that for `O=C(Nc1n[nH]c2cc(-c3ccccc3)ccc12)C1CC1` was 8.97%; that for `NS(=O)(=O)c1ccc(N/N=C2\C(=O)Nc3ccc(-c4cnco4)cc32)cc1` was 40.8%.
Compound `COc1cc(C)c(N(C)C(=O)CN(C)C)cc1Nc1nc(Nc2cccc(F)c2C(N)=O)c2cc[nH]c2n1` showed an inhibition of 0.89%.
Compound `CN1CCN(CCCNc2nc3ccc(Oc4ccc(NC(=O)Nc5cc(C(F)(F)F)ccc5F)cc4)cc3[nH]2)CC1` showed an inhibition of 4.41%.
Take `Fc1ccc(-c2ncn(C3CCNCC3)c2-c2ccnc(Oc3ccc(F)c(F)c3)n2)cc1`: the inhibition is 3.42%.
In turn, `Cc1ccc(C(=O)NC(C)C)cc1-c1ccc(C(=O)NCC2CC2)cc1` registered an inhibition of 2.56%.
Take `N#Cc1ccc(Oc2nccc(-c3c(-c4ccc(F)cc4)ncn3C3CCNCC3)n2)cc1`: the inhibition came to 4.12%.
`NC(=O)Cc1ccccc1Oc1nccc(-c2c(-c3ccc(F)cc3)ncn2C2CCNCC2)n1` gave an inhibition of 0.79%.
`c1ccc(Oc2ccc(Nc3ncc(-c4ccccc4)o3)cc2)cc1` returned an inhibition of 3.18%.
`Fc1ccc(-c2ncn(C3CCNCC3)c2-c2ccnc(Oc3ccc4c(c3)OCO4)n2)cc1` gave an inhibition of 5.32%.
Regarding `COc1ccc(C2=C(N3CCc4ccccc43)C(=O)NC2=O)cc1`, the inhibition is 8.45%.
In the case of `C#Cc1cccc(Nc2ncnc3ccc(OCCCCNCCS(C)(=O)=O)cc23)c1`, the inhibition was 11.5%.
